High-throughput results deposited in PubChem BioAssay by National Center for Advancing Translational Sciences (NCATS).
Shown are actives, neighbours in structure and some others; about 12% of the full set was active somewhere.
Pf growth 96h – Primary qHTS for delayed death inhibitors of the malarial parasite plastid, 96 hour incubation. Potency, µM (top dose mostly 28.7 µM), without a hit: top-dose activity change, negative = inhibition, usual class: inhibitors. hit rate 6.9% among 320,000. P. falciparum luciferase reporter growth, 96 h; further: on the % scale 0 is the no-effect control and ±100 the full control effect
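Plates of compound plus infected erythrocytes (2% hematocrit, 0.05% parasitemia final) incubate 96 hours, 37 C, 5% CO2. Detection reagent added; reduced luminescence from the parasites' luciferase reporter flags inhibition.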
SARS PLP yeast – qHTS of Yeast-based Assay for SARS-CoV PLP | S. cerevisiae expressing SARS-CoV PLpro, growth rescue | Potency, µM (doses to about 32.9 µM), for the others: top-dose activity, positive = growth rescue, usual class: activators | hit rate 0.19% among 330,000; calls by dose curve; further: 0% is about no effect; nearly all actives have a fitted effect of over 55% in size
Pf growth 48h – Primary qHTS for delayed death inhibitors of the malarial parasite plastid, 48 hour incubation; Potency, µM (series often up to 28.7 µM), inactives show at the highest dose activity change, negative = inhibition, hits mostly inhibitors; P. falciparum luciferase growth in erythrocytes, 48 h; hit rate 5.9% among 310,000; further: on the % scale 0 is the no-effect control and ±100 the full control effect
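Compounds are pin-transferred into medium, infected erythrocytes (2% hematocrit, 0.1% parasitemia final) are added, and plates sit one parasite generation at 37 C in 5% CO2. Detection reagent is then added and luminescence measured.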
Sm TGR block – qHTS Assay for the Inhibitors of Schistosoma Mansoni Peroxiredoxins; purified TGR, DTNB reduction, TNB absorbance 405 nm; Potency, µM (highest dose often 114 µM), for inactives: top-dose activity change, negative = inhibition, usual class: inhibitors; hit rate 3% among 360,000; further: on the % scale 0 is the no-effect control and ±100 the full control effect; nearly all actives have a fitted effect of over 60% in size
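TGR 20 nM + NADPH 100 uM (dispensed conc.), cpd preinc 15 min RT; start with NADPH (500 uM addition) then DTNB (15 mM addition). Kinetic TNB absorbance, 405 nm filter. Four-parameter Hill fit across titration.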
AmpC no deterg – qHTS Inhibitors of AmpC Beta-Lactamase (assay without detergent); Potency, µM (doses to about 57.1 µM), inactives show at the top dose activity change, negative = inhibition, hits mostly inhibitors; AID 485341, 2010; AmpC nitrocefin hydrolysis, absorbance 480 nm, 0.0001% Triton; P00811; hit rate 0.52% among 330,000;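 further: plate controls were no compound for no effect and no enzyme for full effect; nearly all actives have a fitted effect of over 20% in size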
Target sequence (P00811 whole entry, looked up): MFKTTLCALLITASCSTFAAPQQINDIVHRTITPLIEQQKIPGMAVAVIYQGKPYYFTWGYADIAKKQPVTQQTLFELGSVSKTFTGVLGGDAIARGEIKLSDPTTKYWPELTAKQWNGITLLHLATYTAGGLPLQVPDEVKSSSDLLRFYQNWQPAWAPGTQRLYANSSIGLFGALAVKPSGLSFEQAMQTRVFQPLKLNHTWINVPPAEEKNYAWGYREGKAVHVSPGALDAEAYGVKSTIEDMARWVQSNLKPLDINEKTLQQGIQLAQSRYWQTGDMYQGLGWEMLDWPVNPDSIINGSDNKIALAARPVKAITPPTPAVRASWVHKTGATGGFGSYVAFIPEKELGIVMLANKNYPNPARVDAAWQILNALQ
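AmpC (5.3 nM in the dispensed reagent) in 20 mM phosphate pH 7.0 with 0.01% (detergent screen) or 0.0001% Triton X-100 was preincubated with compounds for 15 min at room temperature. Nitrocefin was then added from an 800 uM solution, and hydrolysis was followed at 480 nm.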
AmpC inh detg – qHTS Inhibitors of AmpC Beta-Lactamase (assay with detergent) | P00811 | AmpC hydrolysis of nitrocefin, absorbance 480 nm, 0.01% Triton | Potency, µM (titrated, usually from 114 µM), inactives show at the highest dose activity change, negative = inhibition, usual class: inhibitors | hit rate 0.041% among 370,000;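 further: 0% = no-compound wells and -100% = no-enzyme wells; nearly all actives have a fitted effect of over 25% in size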
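AmpC (5.3 nM in the dispensed reagent) in 20 mM phosphate pH 7.0 with 0.01% (detergent screen) or 0.0001% Triton X-100 was preincubated with compounds for 15 min at room temperature. Nitrocefin was then added from an 800 uM solution, and hydrolysis was followed at 480 nm.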
* hit, by the source's call; u = inconclusive; x = no result given. Unless noted, the call rests on the fitted dose curve; in most records, active means well fitted curve in the direction sought with a large enough effect; inconclusive means small, poorly fitted or top-dose-only effect, or another doubt; inactive means no such curve, though single readings can be large; an effect the other way counts as inactive or inconclusive. Potency means the concentration at half of the fitted maximal effect.

SMILES | Pf growth 96h | SARS PLP yeast | Pf growth 48h | Sm TGR block | AmpC no deterg | AmpC inh detg
Cc1ccc(N(CN2C(=O)c3ccccc3C2=O)C(=O)c2ccc([N+](=O)[O-])cc2[N+](=O)[O-])cc1 | 3.7µM* | -20% | 20% | -5% | -22% | -5%
COc1ccc(CCN2CN(S(=O)(=O)c3ccccc3)c3nc4ccccc4nc32)cc1OC | u | -9% | u | -11% | -24% | u
Cc1ccc(CN2CCN(C3CCCC3)C(CCO)C2)s1 (configuration not stated) | -3% | 1% | 24% | x | 7% | 1%
CCC1CCc2c([nH]c3ccccc3c2=O)O1 (configuration not stated) | 2.3µM* | 9% | u | -4% | -8% | 5%
O=c1c2[nH]c3ccc(F)cc3c2ncn1CCN1CCOCC1 | 83% | -1% | x | 6% | -8% | u
COc1ccc(-c2nnc3c4ccccc4c(C)nn23)cc1S(=O)(=O)N1CCN(CCO)CC1 | 2.6µM* | -13% | 4.7µM* | -12% | 188% | u
CCC(=O)N1CCc2cc(S(=O)(=O)N(C)c3ccc(OC)cc3OC)ccc21 | 35% | -2% | -4% | -16% | -8% | 0%
CC(C)c1ccc(NC(=O)C(c2ccccc2)N2CCN(C(=O)c3ccco3)CC2)cc1 (configuration not stated) | u | -11% | 9.3µM* | -9% | 88% | u
COc1cc(C(F)(F)F)nc(-c2ccccn2)n1 | 50% | -2% | 0% | 2% | -12% | -8%
CC(C)C(=O)N1CCN(CCN2C(=O)c3cccc4cccc(c34)C2=O)CC1 | 0% | -1% | 10% | 14% | 69% | 2%
CCOc1ccc(-n2cc(C(=O)N3CCCCCC3)c3cc(OC)c(OC)cc3c2=O)cc1 | u | 7% | u | -2% | 96% | u
Cc1cccc(C)c1-n1ncc(C(=O)N2CCN(c3ncccn3)CC2)c1C1CCN(C(=O)OC(C)(C)C)CC1 | x | x | x | 1% | x | -9%
CSc1nnc(-c2ccccc2)c(-c2ccccc2)n1 | u | -1% | 12µM* | -5% | -12% | 2%
CCOC(=O)c1sc(NC(=O)CCSC)nc1C | 16% | -10% | u | 0% | -16% | u
CCc1cc(C(c2cccc(OC)c2)N2CCOCC2)c(NC(=O)c2ccccc2)s1 (configuration not stated) | u | -25% | u | u | -11% | -2%
CC(O)CCCCn1c(=O)c2c(ncn2C)n(C)c1=O (configuration not stated) | -3% | x | -4% | x | x | x
CCOC(=O)c1c(C)nn(Cc2ccccc2)c1N | 5.2µM* | 2% | -14% | 13% | -28% | u
Nc1c(N(Cc2ccco2)C(=O)c2cccc(Cl)c2)c(=O)[nH]c(=O)n1Cc1ccccc1 | u | 1% | u | 40µM* | -28% | -5%
CCCCCCNC(=O)c1cn(CC)c2cc(N3CCN(C)CC3)c(F)cc2c1=O | 2.6µM* | 0% | 4.7µM* | 13% | 218% | -4%
CC1Cc2ccccc2N1C(=O)CSc1nc(-c2ccccc2)cs1 (configuration not stated) | 10µM* | -1% | u | -2% | -5% | 2%
CCCCOc1ccc(OC(=O)c2sc3ncn(Cc4cccc(F)c4)c(=O)c3c2C)cc1 | x | x | x | 9% | x | 5%
CCOC(=O)c1cnn(Cc2ccc(C)cc2)c1N | -3% | 0% | -11% | -3% | 76% | u
O=C(CSc1nnc(-c2ccncc2)n1-c1ccc(F)cc1)NNC(=O)c1cccc(O)c1 | 9% | 3% | 14% | -1% | -17% | u
NC(N)=NN=C1CCCCCCCCCCC1 | 3.7µM* | 1% | 10µM* | 14% | 1% | 6%
CCN(CC(=O)Nc1cc(S(=O)(=O)N2CCCCC2)ccc1C)Cc1ccccc1 | 12µM* | -2% | u | 7% | -14% | -12%
SMILES | Pf growth 96h | SARS PLP yeast | Pf growth 48h | Sm TGR block | AmpC no deterg | AmpC inh detg
O=C(Nc1ccncc1)c1cc(-c2cccc(Br)c2)nc2ccccc12 | 0.83µM* | -20% | 0.93µM* | -5% | -51% | -15%
O=[N+]([O-])/C(C(Cl)=C(Cl)Cl)=C1\Nc2ccccc2O1 | 48% | 1% | 23% | 14µM* | -30% | -4%
Cc1ccc(-n2c(-c3ccco3)nc3nc4ccccc4nc32)cc1 | u | 1% | -8% | u | -23% | -16%
O=C(NNC(=O)C(O)(c1ccccc1)c1ccccc1)C1CC1 | 3% | 2% | 9% | 9% | -11% | -1%
Cc1ccc(OCC(=O)N2CCN(c3nnc(-c4ccc(C)cc4)c4ccccc34)CC2)cc1 | 2.9µM* | 0% | x | -22% | -6% | u
COC/C=C/C1=CC2=CC(=O)C(C)(OC(=O)c3cnc4ccccc4n3)C(=O)C2=CN1c1ccc(CO)cc1 (configuration not stated) | 8% | 1% | 36% | 45µM* | 6% | u
COc1ccc(C)cc1NC(=O)C(=O)NCCc1sc(-c2ccc(Cl)cc2)nc1C | x | x | x | 0% | x | -6%
COCCCNC(=O)Cn1c(=O)n(CCCCCC(=O)NCc2ccc3c(c2)OCO3)c(=O)c2sccc21 | 35% | -1% | u | 11% | 0% | 3%
CCCc1cc(-c2n[nH]c(=S)n2CC)cs1 | -6% | 0% | 19% | -6% | -32% | 2%
OCC1(CCOc2ccccc2)CCN(Cc2ccccc2OC(F)F)CC1 | u | u | -7% | 9% | 47% | 1%
Cc1ccc(CC(=O)N2CCOCC2)cc1 | -7% | -1% | 2% | -1% | 1% | u
COC(=O)c1ccccc1NC(=S)NC(=O)c1ccc(C)cc1 | 16% | -64% | 27% | 11µM* | -26% | -14%
